We go through 87 compounds from article PMC4336329 (PLoS ONE, 2015).

Among all 310,000 compounds or so, about 2,200 (0.71%) showed an effect of 50% or more. The effect is printed as a negative number. The entries come from a sample that favours strong results as a whole.

human ether-à-go-go-related gene (hERG) potassium channel, sequence (Q12809 whole entry, looked up): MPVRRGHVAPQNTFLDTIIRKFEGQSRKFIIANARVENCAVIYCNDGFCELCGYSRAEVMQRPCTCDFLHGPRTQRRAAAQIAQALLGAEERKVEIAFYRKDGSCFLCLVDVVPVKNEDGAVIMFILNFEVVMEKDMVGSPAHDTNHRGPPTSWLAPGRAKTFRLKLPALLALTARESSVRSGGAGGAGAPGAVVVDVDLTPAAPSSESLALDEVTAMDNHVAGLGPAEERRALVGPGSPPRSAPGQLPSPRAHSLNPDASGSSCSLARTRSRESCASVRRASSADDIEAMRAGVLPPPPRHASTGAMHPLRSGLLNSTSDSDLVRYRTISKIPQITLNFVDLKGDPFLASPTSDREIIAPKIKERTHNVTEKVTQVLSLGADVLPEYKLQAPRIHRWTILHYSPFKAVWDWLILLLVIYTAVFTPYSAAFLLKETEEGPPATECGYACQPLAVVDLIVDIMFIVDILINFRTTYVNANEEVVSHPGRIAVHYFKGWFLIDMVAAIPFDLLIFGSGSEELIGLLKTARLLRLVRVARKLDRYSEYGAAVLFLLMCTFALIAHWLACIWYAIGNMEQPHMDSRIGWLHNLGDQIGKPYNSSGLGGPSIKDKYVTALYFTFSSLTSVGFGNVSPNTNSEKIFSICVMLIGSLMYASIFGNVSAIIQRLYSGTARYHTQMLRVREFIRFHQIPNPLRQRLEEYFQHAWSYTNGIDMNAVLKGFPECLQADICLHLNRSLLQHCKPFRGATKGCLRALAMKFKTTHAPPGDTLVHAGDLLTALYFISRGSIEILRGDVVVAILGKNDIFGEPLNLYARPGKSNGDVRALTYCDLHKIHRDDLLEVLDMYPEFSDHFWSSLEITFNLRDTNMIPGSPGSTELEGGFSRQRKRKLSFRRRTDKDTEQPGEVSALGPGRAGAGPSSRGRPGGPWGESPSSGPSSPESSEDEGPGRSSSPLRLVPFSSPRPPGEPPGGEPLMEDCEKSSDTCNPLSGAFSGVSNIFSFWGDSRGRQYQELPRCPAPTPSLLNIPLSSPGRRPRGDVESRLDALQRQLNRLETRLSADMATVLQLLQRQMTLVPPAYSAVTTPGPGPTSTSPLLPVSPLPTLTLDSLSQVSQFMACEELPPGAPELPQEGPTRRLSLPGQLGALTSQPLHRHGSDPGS

This assay concerns the target human ether-à-go-go-related gene (hERG) potassium channel (human, UniProt Q12809). The experiment in a line: primary screen, population patch clamp on CHO cells stably expressing hERG; higher = less effect of the substance.
As to `COc1ccc(NS(=O)(=O)c2cccs2)cc1S(=O)(=O)N1CCOCC1`, the “hERG current change (%, negative = inhibition) at 1uM” value amounted to 14.7%.
On to `Fc1ccc(-n2cc(CNCCc3cccnc3)c(-c3ccccc3Cl)n2)cc1`, for which the “hERG current change (%, negative = inhibition) at 1uM” value is reported as -10%.
Regarding `Cc1cc(C)cc(NC(=S)NC2CC3CCCC(C2)N3C2CCCC2)c1` (stereo not drawn), the “hERG current change (%, negative = inhibition) at 1uM” value is on record as -52.3%.
With `Cc1ccccc1N=C/C=C1\N(C)c2ccccc2C1(C)C`, the “hERG current change (%, negative = inhibition) at 1uM” value was -51.2%.
Take `Cc1oc(-c2ccc(Cl)cc2)nc1CN1CCC(C(=O)NCc2ccco2)CC1`: the “hERG current change (%, negative = inhibition) at 1uM” value was -58.3%.
As for `CCOc1ccc(S(=O)(=O)NCC(c2ccc3c(c2)OCO3)N2CCN(C)CC2)cc1` (stereo not drawn), the figure is -3.34%; as for `COc1cccc(C(=O)C2CCCN(Cc3cccc(C)n3)C2)c1` (stereo not drawn), -30.1%; as for `COc1cccc(NC(=O)CN2CCN(c3ccc(F)cc3)CC2)c1`, 2.77%.
As for `Cl.NC(=O)c1ccc(OCCC(O)N2CC=C(c3ccc(F)cc3)CC2)cc1` (stereo not drawn), the figure is -53%; as for `CN(C)CCCN=Cc1c(O)n(Cc2ccccc2)c(=O)c2ccccc12`, -25.5%.
In the case of `Cc1nccc2c1[nH]c1ccccc12`, the “hERG current change (%, negative = inhibition) at 1uM” value is 10.2%.
In the case of `CCOC(=O)C1=C(Cn2cnc3ccccc32)NC(=O)NC1c1cc(C)ccc1C` (stereo not drawn), the “hERG current change (%, negative = inhibition) at 1uM” value came to 12.2%.
As for `COc1cc(O)c(C(CCN2CCCC(C)C2)c2ccc(N(C)C)cc2)c(OC)c1` (stereo not drawn), the figure is -9.72%; as for `NS(=O)(=O)c1ccc(CCNc2nc(CN3CCOCC3)nc3sc4c(c23)CCC4)cc1`, 3.28%; as for `CCOC(=O)CCc1c(C)c(C#N)c2nc3ccccc3n2c1-n1ccnc1C`, -20.4%.
Turning to `COC(=O)C1=C(C(=O)OC)SC2(S1)C(C(=O)OC)=C(C(=O)OC)SC1=C2c2cccc(C)c2NC1(C)C`, the “hERG current change (%, negative = inhibition) at 1uM” value was -79.1%.
As for `CC1(C)CC2(CC(c3ccccc3)Oc3cc(O)ccc32)NC(=O)N1` (stereo not drawn), the figure is 10.8%.
Turning to `CC(=O)/C=C\c1ccccc1OC(=O)c1cc2ccccc2oc1=O`, the “hERG current change (%, negative = inhibition) at 1uM” value came to 16.3%.
With `CC1CCCCN1CCNC(=O)CCc1nnc2n(Cc3ccccc3)c(=O)c3ccccc3n12` (stereo not drawn), the “hERG current change (%, negative = inhibition) at 1uM” value is -8.67%.
Take `COc1ccc(/C=C/CN2CCC(CO)(Cc3ccccc3Cl)CC2)cc1`: the “hERG current change (%, negative = inhibition) at 1uM” value was -61.9%.
For `COC(=O)C1=C(C)NC(=O)C1(Nc1nccs1)C(F)(F)F` (stereo not drawn), the “hERG current change (%, negative = inhibition) at 1uM” value is given as 8.37%.
For the compound `OC(COc1ccc(F)cc1)CN1CCN(CC(O)COc2ccc(F)cc2)CC1` (stereo not drawn), the “hERG current change (%, negative = inhibition) at 1uM” value is recorded as -51.1%.
Turning to `CCN1CCN(P2(=O)C=C(c3ccccc3)OC(c3ccccc3)=C2)CC1`, the “hERG current change (%, negative = inhibition) at 1uM” value was -86.5%.
As for `C[n+]1c2n(c3ccccc31)N=C(c1ccc(-c3ccccc3)cc1)CS2.[Br-]`, the figure is -39%.
As for `COc1ccc(-c2[nH]ncc2CN2CCC(N3CCSCC3)CC2)cc1F`, the figure is 3.77%.
In the case of `CCN1CCCC1Cn1cnc2c([nH]c3cccc(Cl)c32)c1=O` (stereo not drawn), the “hERG current change (%, negative = inhibition) at 1uM” value was determined as -38.7%.
In the case of `COCCNS(=O)(=O)c1ccc(C2CNC(=O)C2)cc1` (stereo not drawn), the “hERG current change (%, negative = inhibition) at 1uM” value is listed as 11.3%.
As to `Fc1ccc(C(c2nnnn2Cc2cccs2)N2CCN(C3CCCCC3)CC2)cc1` (stereo not drawn), the “hERG current change (%, negative = inhibition) at 1uM” value is on record as -46.6%.
As for `Cc1ccc(OC(=O)c2ccc3nc(C)sc3c2)cc1`, the “hERG current change (%, negative = inhibition) at 1uM” value stood at 10%.
As for `O=C(CN1CCN(c2ccc([N+](=O)[O-])cc2)CC1)Nc1ccccn1`, the “hERG current change (%, negative = inhibition) at 1uM” value is -75.8%.
As for `CCOc1ccc(C(=O)NCC(=O)N2CCN(C/C=C/c3ccccc3)CC2)cc1OCC`, the figure is -1.35%; as for `CC(=O)c1cccc(CN2CCC(n3nccc3NC(=O)c3ccc4c(c3)OCO4)CC2)c1`, 6.25%.
As for `COc1ccc(CCNC(C)CCc2ccc(OC)cc2)cc1` (stereo not drawn), the figure is -2.61%; as for `COc1ccc(CN2CCC(N(CCc3ccccc3)Cc3ccccc3)CC2)c(OC)c1.O=C(O)C(=O)O`, -79.8%.
As to `O=C(Nc1ccnn1C1CCN(C2CCCC2)CC1)c1ccccc1`, the “hERG current change (%, negative = inhibition) at 1uM” value is 13.3%.
As for `O=C(CN1CCN(CC(=O)Nc2ccc(-c3ccccc3)cc2)CC1)Nc1ccc(F)cc1`, the “hERG current change (%, negative = inhibition) at 1uM” value came out at -13.7%.
On to `O=C(C1CC1)N1CCN(c2ccnc3cc(Cl)ccc23)CC1`, for which the “hERG current change (%, negative = inhibition) at 1uM” value was -31.6%.
Consider `O=C(CCN1CCN(C/C=C/c2ccccc2)CC1)Nc1ccccc1`, for which the “hERG current change (%, negative = inhibition) at 1uM” value was -79%.
Consider `CC1(C)C([N+](=O)[O-])C(c2ccc(O)cc2)NC(c2ccc(O)cc2)C1[N+](=O)[O-]` (stereo not drawn), for which the “hERG current change (%, negative = inhibition) at 1uM” value is 10.3%.
As to `CCOC(=O)/C(C#N)=C/C=C1\C=Cc2ccccc2N1CC`, the “hERG current change (%, negative = inhibition) at 1uM” value was 14.8%.
For the compound `O=C(CN1CCN(Cc2ccccc2)CC1)Nc1ccc(F)c(F)c1.O=C(O)C(=O)O`, the “hERG current change (%, negative = inhibition) at 1uM” value was -21.9%.
In the case of `O=C(Oc1ccc(C(=S)N2CCCCC2)cc1)c1ccccc1`, the “hERG current change (%, negative = inhibition) at 1uM” value is on record as 7.88%.
For the compound `CCc1ccc2oc(C(=O)N3CCN(c4ccccc4OC)CC3)cc(=O)c2c1`, the “hERG current change (%, negative = inhibition) at 1uM” value was -57.4%.
`COC(=O)c1cc(Br)c(=O)n(-c2ccc(F)cc2)c1`: the “hERG current change (%, negative = inhibition) at 1uM” value is -70.1%.
As for `COc1cccc(CN2CCNC(=O)C2CC(=O)N2CCCCO2)c1OC` (stereo not drawn), the figure is 7.47%; as for `CCc1cc(=O)oc2c(C)c(OCC(=O)NCCN3CCOCC3)ccc12`, 12.8%.
As for `CC(C)CCN(C(=O)Nc1ccc(Cl)cc1)C1CCN(C(C)C)CC1`, the “hERG current change (%, negative = inhibition) at 1uM” value is listed as -57.6%.
Turning to `CCCCCCCCCCOC(=O)Cn1c(COc2ccc(C)cc2)[n+](C)c2ccccc21.[Cl-]`, the “hERG current change (%, negative = inhibition) at 1uM” value was -56.5%.
As for `Cc1ccc(Nc2nc(N)nc(CN3CCN(Cc4ccccc4)CC3)n2)cc1Cl`, the figure is -24.5%; as for `CCCCc1ccc(NC(=O)C(=O)NCCN2CCN(Cc3ccc([N+](=O)[O-])cc3)CC2)cc1`, -6.8%.
Turning to `Cc1ccc(C)c(NC(=O)CCN2C(=O)c3ccccc3C2=O)c1`, the “hERG current change (%, negative = inhibition) at 1uM” value is 15.3%.
As for `CN(C)CCn1cnc2c(c1=N)C(c1ccccc1)c1ccc3ccccc3c1O2` (stereo not drawn), the figure is -78.1%; as for `O=C(Nc1nc(-c2nc3ccccc3s2)cs1)C1COc2ccccc2O1` (stereo not drawn), 13.3%; as for `Cc1cccc(OCC(=O)N2CCN(Cc3ccncc3)CC2)c1.O=C(O)C(=O)O`, 10.2%.
As for `CCN(CC)CCOC(=O)c1cc2cc(COC)ccc2o1.CI`, the figure is 9.98%; as for `Cc1ccc(OCC(O)CN2CCC(Cc3ccccc3)CC2)c(C)c1.Cl` (stereo not drawn), -49.9%.
As for `O=C(CSc1n[nH]c(-c2cccnc2)n1)Nc1ccccc1[N+](=O)[O-]`, the “hERG current change (%, negative = inhibition) at 1uM” value turned out to be 11.9%.
Consider `Cc1ccc(NC(=O)C2C(c3ccccc3)C2(Cl)Cl)c(C)c1` (stereo not drawn), for which the “hERG current change (%, negative = inhibition) at 1uM” value is recorded as 2.95%.
In the case of `Cc1cc(N(C)C)c(C#N)c(=O)[nH]1`, the “hERG current change (%, negative = inhibition) at 1uM” value came out at 12.4%.
As to `O=C(NCC1CCCO1)C(c1ccncc1)N(Cc1ccc(F)cc1)C(=O)CN1C(=O)c2ccccc2S1(=O)=O` (stereo not drawn), the “hERG current change (%, negative = inhibition) at 1uM” value was -51.2%.
Consider `Cc1ccc(C(=O)c2coc3cc([N+](=O)[O-])c(O)c([N+](=O)[O-])c23)cc1`, for which the “hERG current change (%, negative = inhibition) at 1uM” value turned out to be 7.26%.
As for `COCC(=O)Nc1c(C(=O)N2CCCC2)oc2ccccc12`, the figure is 8.9%; as for `Cc1ccc(-n2c(SCC(=O)NCc3cccs3)nnc2-c2ccoc2C)cc1`, -16.5%; as for `COc1ccccc1CNC(=O)CN1CCC(NC(=O)c2ccccc2F)CC1.Cl`, 1.06%.
As for `CC(C)CC(=O)N1CCC(N(CCc2ccccc2)Cc2ccccc2)CC1.O=C(O)C(=O)O`, the figure is 7.09%.
As to `CCCN1CCC(=O)N([C@H](CSc2ccc(OC)cc2)Cc2ccccc2)CC1`, the “hERG current change (%, negative = inhibition) at 1uM” value is -36.3%.
Consider `CNc1nc2cc([N+](=O)[O-])c([N+](=O)[O-])cc2nc1NC`, for which the “hERG current change (%, negative = inhibition) at 1uM” value amounted to -3.16%.
As for `O=C(N/N=C/c1cc2c(cc1[N+](=O)[O-])OCO2)c1ccccn1`, the “hERG current change (%, negative = inhibition) at 1uM” value stood at 10.1%.
On to `O=C1NC(c2ccc3c(c2)OCO3)Oc2ccccc21` (stereo not drawn), for which the “hERG current change (%, negative = inhibition) at 1uM” value is on record as 7.7%.
With `O=C(NC1(C(F)(F)F)NC(=O)N(Cc2cccnc2)C1=O)c1ccncc1` (stereo not drawn), the “hERG current change (%, negative = inhibition) at 1uM” value was 18.1%.
`O=C1N/C(=N/N=C/c2ccc(O)cc2)SC1Cc1ccccc1` (stereo not drawn): the “hERG current change (%, negative = inhibition) at 1uM” value is recorded as -0.776%.
As for `CCOC(=O)C1(CCCc2ccccc2)CCN(Cc2cnn(C)c2)CC1`, the figure is -46.4%; as for `COc1ccc(C(=O)NC2CCC(O)CC2)cc1S(=O)(=O)NCc1ccc(Cl)cc1` (stereo not drawn), -0.258%; as for `O=C(NCCCN1CCOCC1)c1ccc(N2CCCC2)c([N+](=O)[O-])c1`, 4.41%.
As for `CSc1ccc(/C=N/NC(=O)CN2CCN(Cc3ccc(C)cc3)CC2)cc1`, the “hERG current change (%, negative = inhibition) at 1uM” value was determined as 2.67%.
For `CCOc1ccc(S(=O)(=O)n2nc(C)cc2C)cc1`, the “hERG current change (%, negative = inhibition) at 1uM” value was 13.8%.
In the case of `COc1nc2ccccc2c(=O)n1-c1ccc(C)cc1`, the “hERG current change (%, negative = inhibition) at 1uM” value is 7.4%.
For the compound `Cl.O=[N+]([O-])c1ccc2ncnc(N3CCN(Cc4ccc5c(c4)OCO5)CC3)c2c1`, the “hERG current change (%, negative = inhibition) at 1uM” value worked out at 11.4%.
In the case of `CCOc1cc(NC(=O)c2ccccn2)c(OCC)cc1NC(=O)c1ccc(OC)cc1`, the “hERG current change (%, negative = inhibition) at 1uM” value amounted to 3.95%.
Take `Cc1cccc(CS(=O)(=O)Cc2ccc(C(=O)N3CCC4(CC3)OCCO4)o2)c1`: the “hERG current change (%, negative = inhibition) at 1uM” value is recorded as 10%.
On to `Cc1ccc(C(=O)N2CCN(c3ccccc3)CC2)cc1NC(=O)c1ccco1`, for which the “hERG current change (%, negative = inhibition) at 1uM” value amounted to 1.43%.
Consider `N=c1c2c(-c3ccccc3)c(-c3ccccc3)n(Cc3ccccc3)c2ncn1CCCn1ccnc1`, for which the “hERG current change (%, negative = inhibition) at 1uM” value is given as -32%.
As for `O=C(CN1CCN(CC(=O)Nc2ccccn2)CC1)Nc1ccccn1`, the figure is -9.95%.
As for `Cn1cnnc1SCC(=O)Nc1sc2c(c1C(N)=O)CCC2`, the figure is 13.3%; as for `CC1CCC/C(=C\Nc2ccc(C(=O)O)c(O)c2)C1=O` (stereo not drawn), 9.19%; as for `CN1C(=O)C(Cc2cccs2)C(=O)N(C)C1=O`, 15.2%.
For `Cc1ccc(C)c(N(C(=O)CNC(=O)c2ccco2)C(C(=O)NC2CCCCC2)c2ccncc2)c1` (stereo not drawn), the “hERG current change (%, negative = inhibition) at 1uM” value is recorded as 7.2%.
